Data on six compounds can be found in ChEMBL document CHEMBL2218924, “A broad activity screen in support of a chemogenomic map for kinase signalling research and drug discovery” (Biochem J, 2013).

Experiment [1] addresses Calcium/calmodulin-dependent protein kinase type 1 (Homo sapiens) (UniProt Q14012). The conditions noted are these: at 1 µM.
For experiment [2] the target is unchanged. Conditions: at 10 µM.
For experiment [3], the target named is Calcium/calmodulin-dependent protein kinase type II subunit beta (Homo sapiens) (UniProt Q13554). The conditions noted are these: at 10 µM.
Sequence of Calcium/calmodulin-dependent protein kinase type II subunit beta (Homo sapiens) (Q13554 whole entry): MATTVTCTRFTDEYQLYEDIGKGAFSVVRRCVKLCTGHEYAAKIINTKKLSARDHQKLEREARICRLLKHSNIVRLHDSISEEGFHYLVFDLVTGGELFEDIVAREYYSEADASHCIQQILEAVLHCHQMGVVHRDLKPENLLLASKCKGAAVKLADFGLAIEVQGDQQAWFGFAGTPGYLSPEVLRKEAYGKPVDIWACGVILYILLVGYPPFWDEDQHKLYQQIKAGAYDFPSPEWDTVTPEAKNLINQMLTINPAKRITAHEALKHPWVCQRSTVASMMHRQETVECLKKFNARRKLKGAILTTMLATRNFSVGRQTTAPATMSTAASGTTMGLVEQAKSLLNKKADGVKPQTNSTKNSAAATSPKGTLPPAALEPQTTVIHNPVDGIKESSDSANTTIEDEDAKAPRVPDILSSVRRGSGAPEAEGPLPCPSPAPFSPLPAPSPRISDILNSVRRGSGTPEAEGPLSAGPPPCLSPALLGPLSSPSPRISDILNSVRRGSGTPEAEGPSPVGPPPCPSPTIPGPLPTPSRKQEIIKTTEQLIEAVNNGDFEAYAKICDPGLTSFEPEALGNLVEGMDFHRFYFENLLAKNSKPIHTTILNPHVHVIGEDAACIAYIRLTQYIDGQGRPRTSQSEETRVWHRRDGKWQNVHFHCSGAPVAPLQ
The target of experiment [4] is Calcium/calmodulin-dependent protein kinase type II subunit gamma (Homo sapiens) (UniProt Q13555). Conditions: at 1 µM.
Sequence of Calcium/calmodulin-dependent protein kinase type II subunit gamma (Homo sapiens) (Q13555 whole entry): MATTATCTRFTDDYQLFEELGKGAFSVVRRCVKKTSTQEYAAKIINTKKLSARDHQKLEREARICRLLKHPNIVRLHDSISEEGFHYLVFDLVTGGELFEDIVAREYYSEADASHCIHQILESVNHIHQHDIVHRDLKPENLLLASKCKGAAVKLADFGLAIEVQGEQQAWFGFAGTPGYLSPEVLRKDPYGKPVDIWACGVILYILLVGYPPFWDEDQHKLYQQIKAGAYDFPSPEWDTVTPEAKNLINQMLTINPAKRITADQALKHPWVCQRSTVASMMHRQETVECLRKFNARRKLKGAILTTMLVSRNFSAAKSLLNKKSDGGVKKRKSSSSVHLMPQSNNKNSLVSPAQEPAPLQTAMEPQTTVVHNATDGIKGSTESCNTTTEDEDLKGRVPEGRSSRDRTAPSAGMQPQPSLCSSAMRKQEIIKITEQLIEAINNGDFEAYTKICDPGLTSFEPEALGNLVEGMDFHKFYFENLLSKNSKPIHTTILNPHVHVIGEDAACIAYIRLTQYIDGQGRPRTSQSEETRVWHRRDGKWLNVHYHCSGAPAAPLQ
Experiment [5] shares this target. Conditions: at 10 µM.
Experiment [6] deals with Calcium/calmodulin-dependent protein kinase type II subunit delta (Homo sapiens) (UniProt Q13557). The conditions noted are these: at 1 µM.
Sequence of Calcium/calmodulin-dependent protein kinase type II subunit delta (Homo sapiens) (Q13557 whole entry): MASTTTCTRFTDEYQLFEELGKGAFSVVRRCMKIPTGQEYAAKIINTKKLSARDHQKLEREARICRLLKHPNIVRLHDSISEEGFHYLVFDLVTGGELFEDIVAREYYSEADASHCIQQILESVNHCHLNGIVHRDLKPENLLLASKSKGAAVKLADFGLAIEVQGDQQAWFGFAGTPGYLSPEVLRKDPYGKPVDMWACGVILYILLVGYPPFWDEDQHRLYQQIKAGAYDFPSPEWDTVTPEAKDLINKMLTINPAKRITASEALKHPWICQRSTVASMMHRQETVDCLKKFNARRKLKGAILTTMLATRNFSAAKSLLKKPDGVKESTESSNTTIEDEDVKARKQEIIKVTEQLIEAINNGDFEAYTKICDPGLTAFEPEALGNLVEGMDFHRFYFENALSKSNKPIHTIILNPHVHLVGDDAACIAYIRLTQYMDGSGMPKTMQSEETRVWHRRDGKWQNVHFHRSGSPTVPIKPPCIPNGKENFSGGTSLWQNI
The target is the same in experiment [7]. Conditions: at 10 µM.
The target of experiment [8] is Death-associated protein kinase 1 (Homo sapiens) (UniProt P53355). The conditions noted are these: at 10 µM.
Sequence of Death-associated protein kinase 1 (Homo sapiens) (P53355 whole entry, looked up): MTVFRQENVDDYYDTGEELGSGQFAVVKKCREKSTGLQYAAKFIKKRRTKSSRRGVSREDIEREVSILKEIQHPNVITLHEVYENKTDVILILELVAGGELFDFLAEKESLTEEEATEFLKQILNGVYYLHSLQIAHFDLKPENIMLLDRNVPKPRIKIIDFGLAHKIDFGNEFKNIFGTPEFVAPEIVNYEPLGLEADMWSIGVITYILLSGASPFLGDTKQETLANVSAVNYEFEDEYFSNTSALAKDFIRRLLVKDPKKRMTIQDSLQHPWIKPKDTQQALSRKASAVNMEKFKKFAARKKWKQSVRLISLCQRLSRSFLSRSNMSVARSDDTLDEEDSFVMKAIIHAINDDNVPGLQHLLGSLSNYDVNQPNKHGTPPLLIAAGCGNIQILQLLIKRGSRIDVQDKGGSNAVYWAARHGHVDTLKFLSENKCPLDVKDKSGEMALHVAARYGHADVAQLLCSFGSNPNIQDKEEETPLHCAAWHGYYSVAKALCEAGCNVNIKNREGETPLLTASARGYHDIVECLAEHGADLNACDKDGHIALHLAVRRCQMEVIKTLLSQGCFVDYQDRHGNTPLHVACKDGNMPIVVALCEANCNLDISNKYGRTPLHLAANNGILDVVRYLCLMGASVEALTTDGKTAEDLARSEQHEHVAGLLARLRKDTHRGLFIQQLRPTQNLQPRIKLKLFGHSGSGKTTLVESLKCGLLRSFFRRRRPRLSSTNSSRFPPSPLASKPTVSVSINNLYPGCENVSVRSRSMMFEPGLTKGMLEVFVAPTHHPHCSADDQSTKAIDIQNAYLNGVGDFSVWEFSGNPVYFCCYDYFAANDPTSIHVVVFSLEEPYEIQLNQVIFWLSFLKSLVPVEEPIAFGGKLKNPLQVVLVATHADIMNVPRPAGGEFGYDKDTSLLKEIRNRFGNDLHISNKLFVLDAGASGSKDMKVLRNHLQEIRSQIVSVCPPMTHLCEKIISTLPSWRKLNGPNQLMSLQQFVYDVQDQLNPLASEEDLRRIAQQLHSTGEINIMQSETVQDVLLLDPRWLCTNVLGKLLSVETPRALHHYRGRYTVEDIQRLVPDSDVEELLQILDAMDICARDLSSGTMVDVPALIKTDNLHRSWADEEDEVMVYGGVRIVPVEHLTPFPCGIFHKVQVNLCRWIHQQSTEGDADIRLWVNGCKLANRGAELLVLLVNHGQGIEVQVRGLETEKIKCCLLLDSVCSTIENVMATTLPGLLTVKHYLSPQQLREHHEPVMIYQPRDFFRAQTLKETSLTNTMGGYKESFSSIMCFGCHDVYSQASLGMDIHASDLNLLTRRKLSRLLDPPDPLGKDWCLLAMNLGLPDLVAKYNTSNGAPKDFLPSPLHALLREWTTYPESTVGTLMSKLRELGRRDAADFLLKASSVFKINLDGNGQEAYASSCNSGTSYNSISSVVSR
The target in experiment [9] is T1, Serine/threonine-protein kinase DCLK2 (Homo sapiens) (UniProt Q8N568).
T1 sequence (whole entry): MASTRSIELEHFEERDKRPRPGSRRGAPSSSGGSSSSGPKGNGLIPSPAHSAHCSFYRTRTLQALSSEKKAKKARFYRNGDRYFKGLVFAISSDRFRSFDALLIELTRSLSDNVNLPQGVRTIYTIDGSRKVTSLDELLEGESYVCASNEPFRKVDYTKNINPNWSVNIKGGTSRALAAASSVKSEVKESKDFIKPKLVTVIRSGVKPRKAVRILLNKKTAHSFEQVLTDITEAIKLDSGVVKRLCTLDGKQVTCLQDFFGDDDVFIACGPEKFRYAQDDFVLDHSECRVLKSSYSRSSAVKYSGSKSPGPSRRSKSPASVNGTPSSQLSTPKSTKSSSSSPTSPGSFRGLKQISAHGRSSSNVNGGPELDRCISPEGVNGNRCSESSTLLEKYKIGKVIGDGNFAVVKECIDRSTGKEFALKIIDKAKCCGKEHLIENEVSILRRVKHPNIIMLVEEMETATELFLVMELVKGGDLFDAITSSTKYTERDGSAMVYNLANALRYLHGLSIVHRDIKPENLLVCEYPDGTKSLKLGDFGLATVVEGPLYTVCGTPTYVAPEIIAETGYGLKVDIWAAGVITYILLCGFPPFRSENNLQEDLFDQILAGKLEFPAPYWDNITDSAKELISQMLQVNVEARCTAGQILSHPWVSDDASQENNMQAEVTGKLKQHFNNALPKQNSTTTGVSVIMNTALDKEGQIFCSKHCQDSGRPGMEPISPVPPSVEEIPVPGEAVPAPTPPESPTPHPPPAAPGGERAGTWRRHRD
The conditions noted are these: at 1 µM.

Experiment [10] has as its target T1, Serine/threonine-protein kinase DCLK2 (Homo sapiens). Conditions: at 10 µM.
In experiment [11] the target is T2, Discoidin domain-containing receptor 2 (Homo sapiens) (UniProt Q16832).
T2 sequence (whole entry): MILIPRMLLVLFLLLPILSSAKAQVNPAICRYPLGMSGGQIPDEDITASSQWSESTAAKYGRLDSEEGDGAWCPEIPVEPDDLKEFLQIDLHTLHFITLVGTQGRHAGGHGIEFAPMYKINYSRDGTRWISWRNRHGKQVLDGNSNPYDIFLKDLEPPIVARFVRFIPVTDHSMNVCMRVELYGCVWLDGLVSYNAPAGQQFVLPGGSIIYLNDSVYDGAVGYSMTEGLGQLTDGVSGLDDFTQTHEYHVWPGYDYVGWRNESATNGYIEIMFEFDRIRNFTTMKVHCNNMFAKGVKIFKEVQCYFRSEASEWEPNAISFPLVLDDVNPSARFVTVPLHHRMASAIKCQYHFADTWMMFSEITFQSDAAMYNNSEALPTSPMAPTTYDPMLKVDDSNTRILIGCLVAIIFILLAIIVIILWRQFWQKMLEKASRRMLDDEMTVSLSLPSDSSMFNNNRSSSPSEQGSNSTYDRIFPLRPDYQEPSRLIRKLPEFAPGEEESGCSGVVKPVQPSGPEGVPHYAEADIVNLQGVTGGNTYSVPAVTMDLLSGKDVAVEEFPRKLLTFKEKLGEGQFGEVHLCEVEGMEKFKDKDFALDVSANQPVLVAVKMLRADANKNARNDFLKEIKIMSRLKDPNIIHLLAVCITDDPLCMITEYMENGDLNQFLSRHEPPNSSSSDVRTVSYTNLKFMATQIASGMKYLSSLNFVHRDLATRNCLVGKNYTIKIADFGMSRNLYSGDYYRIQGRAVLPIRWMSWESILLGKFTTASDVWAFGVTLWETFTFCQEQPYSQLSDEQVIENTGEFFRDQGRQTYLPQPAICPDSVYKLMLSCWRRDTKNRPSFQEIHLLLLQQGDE
Conditions: at 10 µM.

Experiment [12] deals with T3, Myotonin-protein kinase (Homo sapiens) (UniProt Q09013).
T3 sequence (whole entry): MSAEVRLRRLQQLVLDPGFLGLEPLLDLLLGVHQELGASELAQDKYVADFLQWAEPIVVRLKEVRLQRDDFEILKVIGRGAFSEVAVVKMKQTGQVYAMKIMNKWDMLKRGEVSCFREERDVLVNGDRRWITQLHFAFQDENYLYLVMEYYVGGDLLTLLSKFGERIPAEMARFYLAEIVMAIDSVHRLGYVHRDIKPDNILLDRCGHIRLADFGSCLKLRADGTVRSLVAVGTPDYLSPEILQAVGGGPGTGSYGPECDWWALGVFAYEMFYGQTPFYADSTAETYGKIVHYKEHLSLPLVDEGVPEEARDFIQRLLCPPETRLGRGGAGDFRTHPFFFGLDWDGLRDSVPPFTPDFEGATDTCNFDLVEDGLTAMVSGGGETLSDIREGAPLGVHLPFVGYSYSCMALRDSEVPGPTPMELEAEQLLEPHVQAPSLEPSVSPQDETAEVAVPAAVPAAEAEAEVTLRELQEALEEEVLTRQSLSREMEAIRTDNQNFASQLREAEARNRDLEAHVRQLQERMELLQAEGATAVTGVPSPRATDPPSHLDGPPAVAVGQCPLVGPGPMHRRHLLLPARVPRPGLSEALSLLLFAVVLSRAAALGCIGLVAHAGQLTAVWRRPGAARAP
Conditions: at 1 µM.

Experiment [13] concerns the target T3, Myotonin-protein kinase (Homo sapiens). Conditions: at 10 µM.
Experiment [14] deals with T4, Serine/threonine-protein kinase 17A (Homo sapiens) (UniProt Q9UEE5).
T4 sequence (whole entry): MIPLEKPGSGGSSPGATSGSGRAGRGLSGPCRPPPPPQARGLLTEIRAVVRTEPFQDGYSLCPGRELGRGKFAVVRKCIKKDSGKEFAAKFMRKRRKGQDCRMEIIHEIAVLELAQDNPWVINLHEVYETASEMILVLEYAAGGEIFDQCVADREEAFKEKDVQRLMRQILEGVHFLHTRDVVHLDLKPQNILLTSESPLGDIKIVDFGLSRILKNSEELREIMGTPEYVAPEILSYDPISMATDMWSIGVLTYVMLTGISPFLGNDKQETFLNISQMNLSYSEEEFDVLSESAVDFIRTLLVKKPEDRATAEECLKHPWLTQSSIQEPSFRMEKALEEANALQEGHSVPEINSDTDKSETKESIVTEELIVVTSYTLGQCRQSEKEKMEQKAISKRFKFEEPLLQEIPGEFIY
The conditions noted are these: at 1 µM.

For experiment [15], the target named is Calcium/calmodulin-dependent protein kinase type II subunit beta (Homo sapiens) (UniProt Q13554). The conditions noted are these: at 1 µM.
Experiment [16] addresses T5, Calcium/calmodulin-dependent protein kinase type IV (Homo sapiens) (UniProt Q16566).
T5 sequence (whole entry): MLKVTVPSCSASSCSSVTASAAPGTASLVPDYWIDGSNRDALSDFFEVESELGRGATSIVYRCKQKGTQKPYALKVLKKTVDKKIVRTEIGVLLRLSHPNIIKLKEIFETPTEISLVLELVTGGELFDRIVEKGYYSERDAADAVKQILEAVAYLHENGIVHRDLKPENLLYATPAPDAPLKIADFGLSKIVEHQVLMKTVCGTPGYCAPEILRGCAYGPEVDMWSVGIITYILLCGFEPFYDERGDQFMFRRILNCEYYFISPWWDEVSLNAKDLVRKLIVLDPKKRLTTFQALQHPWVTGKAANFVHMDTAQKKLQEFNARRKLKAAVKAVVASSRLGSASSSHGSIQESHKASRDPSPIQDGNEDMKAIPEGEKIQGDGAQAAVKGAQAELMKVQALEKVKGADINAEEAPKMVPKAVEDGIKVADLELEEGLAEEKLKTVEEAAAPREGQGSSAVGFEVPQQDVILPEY
Conditions: at 1 µM.

Experiment [17] concerns the target T5, Calcium/calmodulin-dependent protein kinase type IV (Homo sapiens). The conditions noted are these: at 10 µM.
Experiment [18] addresses T2, Discoidin domain-containing receptor 2 (Homo sapiens). Conditions: at 1 µM.
Experiment [19] concerns the target Death-associated protein kinase 2 (Homo sapiens) (UniProt Q9UIK4). Conditions: at 1 µM.
The target is the same in experiment [20]. Conditions: at 10 µM.

Sequence of Death-associated protein kinase 2 (Homo sapiens) (Q9UIK4 whole entry, looked up): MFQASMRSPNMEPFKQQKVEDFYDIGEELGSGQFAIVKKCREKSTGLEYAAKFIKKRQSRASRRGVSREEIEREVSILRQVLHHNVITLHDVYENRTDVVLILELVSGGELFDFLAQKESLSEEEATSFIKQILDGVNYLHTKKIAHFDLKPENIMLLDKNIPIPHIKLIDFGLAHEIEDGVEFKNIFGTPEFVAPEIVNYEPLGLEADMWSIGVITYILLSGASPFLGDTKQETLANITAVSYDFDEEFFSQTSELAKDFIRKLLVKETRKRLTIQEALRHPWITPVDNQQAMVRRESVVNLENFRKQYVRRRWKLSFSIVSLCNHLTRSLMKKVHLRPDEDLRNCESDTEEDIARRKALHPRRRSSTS
Sequence of Calcium/calmodulin-dependent protein kinase type 1 (Homo sapiens) (Q14012 whole entry, looked up): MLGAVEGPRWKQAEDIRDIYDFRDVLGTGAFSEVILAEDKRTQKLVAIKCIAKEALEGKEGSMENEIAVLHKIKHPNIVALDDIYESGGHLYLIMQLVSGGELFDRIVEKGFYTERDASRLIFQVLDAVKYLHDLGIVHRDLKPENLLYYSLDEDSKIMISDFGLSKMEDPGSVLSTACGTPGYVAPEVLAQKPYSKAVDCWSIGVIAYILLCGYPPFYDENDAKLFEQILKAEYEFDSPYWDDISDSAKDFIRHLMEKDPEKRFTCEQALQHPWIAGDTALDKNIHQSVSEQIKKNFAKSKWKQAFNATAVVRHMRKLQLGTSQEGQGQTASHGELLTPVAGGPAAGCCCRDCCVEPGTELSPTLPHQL

Take `COc1cc2ncnc(Nc3cccc(Cl)c3)c2cc1OC`: the residual activity was 108% in experiment [1]; 62% in experiment [2]; 60% in experiment [3]; 45% in experiment [4]; 5% in [5]; 60% in experiment [6]. In addition, the residual activity in experiment [7] was 18%; in experiment [8] it was 100%; in [9], 122%; in experiment [10], 85%; in experiment [11], 74%; in [12], 103%. The residual activity came out at 113% in experiment [13] and 103% in experiment [14].
For `COc1cc2nccc(Oc3ccc(NC(=O)Nc4cc(C)on4)c(Cl)c3)c2cc1OC`, the residual activity came to 105% in experiment [1]; 41% in [2]; 97% in experiment [15]; 69% in [3]; 108% in [4]; 70% in experiment [5]. Moreover, the residual activity came to 102% in experiment [6]; 123% in experiment [16]; 54% in experiment [17]; 69% in [8]; 99% in experiment [9]; 104% in [10]. The residual activity amounted to 1% in experiment [18], 0% in [11], 100% in [12] and 148% in [13].
For the compound `COc1ccc2c(c1)c(C1=C(c3c[nH]c4ccccc34)C(=O)NC1=O)cn2CCCN(C)C`, the residual activity in experiment [1] was 96%; in experiment [2] it was 45%; in experiment [15], 80%; in experiment [3] it was 28%; in [4], 62%; in [5], 10%. For the same compound, the residual activity in [6] came out at 42%; in experiment [7], 8%; in experiment [16], 105%; in [17], 61%; in [8] it was 76%; in experiment [19], 71%. Moreover, the residual activity in experiment [20] is 32%; in experiment [9], 54%; in experiment [10] it was 55%; in [18], 111%; in experiment [12] it was 103%; in [13] it was 104%.
Consider `Nc1ncnc2c1cnn2-c1ccccc1`, for which the residual activity in experiment [1] amounted to 99%; in experiment [2], 69%; in experiment [3], 35%; in [4], 91%; in experiment [5], 51%; in experiment [6], 98%. Moreover, the residual activity was 63% in experiment [7]; 125% in [16]; 92% in experiment [17]; 86% in experiment [8]; 95% in [19]; 71% in experiment [9]. Also, in experiment [10], the residual activity came to 69%.
In the case of `Nc1ncnc2[nH]nc(Nc3ccc(F)cc3)c12`, the residual activity in experiment [1] came out at 91%; in experiment [2], 72%; in experiment [15], 67%; in [3] it was 20%; in [5], 30%; in experiment [6], 77%. Also, the residual activity in experiment [7] is 26%; in experiment [16], 100%; in experiment [17] it was 104%; in experiment [19] it was 99%; in [20] it was 100%; in experiment [9], 107%. For the same compound, the residual activity in experiment [10] came out at 96%; in experiment [18] it was 95%; in [11], 92%; in [14], 45%.
In the case of `Nc1ncnc2c1c(-c1ccc(Oc3ccccc3)cc1)cn2C1CCCC1`, the residual activity in experiment [1] was determined as 95%; in experiment [2], 29%; in experiment [15], 83%; in experiment [3] it was 57%; in experiment [5], 72%; in experiment [6], 98%. For the same compound, the residual activity was determined as 68% in experiment [7]; 112% in [16]; 85% in [17]; 69% in [8]; 101% in experiment [19]; 91% in experiment [9]. Moreover, the residual activity in experiment [10] is 93%; in experiment [18], 105%; in experiment [11] it was 53%; in experiment [12] it was 127%; in experiment [13], 127%; in [14] it was 110%.

By residual activity is commonly meant the signal under treatment as a percentage of the control signal.
